Source: PubChem BioAssay AID1347414 (National Center for Advancing Translational Sciences (NCATS), 2020)
Results filed as inconclusive are left out. Active and inactive are the calls of the source. Calls come from the whole dose curve; as a rule, active = well fitted inhibition curve with a large enough effect; inconclusive = small, poorly fitted or top-dose-only effect; inactive = no such curve, though single readings can be large or run the other way.

test: qHTS to identify inhibitors of the type 1 interferon - major histocompatibility complex class I in skeletal muscle: Secondary screen by immunofluorescence; details: C25cl48 myoblasts, IFN-b induced HLA-ABC immunofluorescence, 24 h; series mostly up to 49.8 µM; note: nearly all actives have a fitted effect of over 70% in size
Method in brief: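 HLA-ABC immunofluorescence, with nuclear and cell-body stains, was quantified by laser scanning cytometry. Read-out followed 24 h of IFN-beta (4.0 ng/ml) stimulation of C25cl48 human myoblasts with compounds titrated 1:3 over 11 points from 50 uM, with ruxolitinib as inhibitor control.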
Potency is the fitted concentration of half-maximal effect.

Row | SMILES | Potency
1 | COc1ncc(Nc2ncc(C(C)N3CCN(S(C)(=O)=O)CC3)cc2-c2nc(C)nc(N)n2)cc1F (centres undefined) | inactive
2 | O=C(/C=C\n1cnc(-c2cc(C(F)(F)F)cc(C(F)(F)F)c2)n1)NNc1cnccn1 | 324 nM (active)
3 | Cc1ccc(NC(=O)NCc2ccc3c(c2)CN(C2CCC(=O)NC2=O)C3=O)cc1Cl (centres undefined) | 8.1 nM (active)
4 | CS[C@H]1SC[C@@H]2C(=O)N(C)[C@H](C(C)C)C(=O)OC[C@H](NC(=O)c3cnc4ccccc4n3)C(=O)N[C@H](C)C(=O)N(C)[C@H]1C(=O)N(C)[C@H](C(C)C)C(=O)OC[C@H](NC(=O)c1cnc3ccccc3n1)C(=O)N[C@H](C)C(=O)N2C | 4.1 nM (active)
